# Data taken from article PMC7862700, “An all-to-all approach to the identification of sequence-specific readers for epigenetic DNA modifications on cytosine”.
# What was measured:
# Experiment in all cases: DAPPL (digital affinity profiling via proximity ligation, sequencing); 10 mM Tris-HCl pH 7.5, 50 mM NaCl, 1 mM DTT, 4% glycerol, room temperature, 30 min; GST-TFs on glutathione beads, 16-mer random dsDNA library, 0.1% formaldehyde crosslink after washing; high values mean tight binding
# [1] = biological target: T1, FLI1 (Homo sapiens, UniProt Q01543 1-452); details: protein: recombinant; tags: N-terminal GST; dsDNA, one strand shown
# T1 sequence: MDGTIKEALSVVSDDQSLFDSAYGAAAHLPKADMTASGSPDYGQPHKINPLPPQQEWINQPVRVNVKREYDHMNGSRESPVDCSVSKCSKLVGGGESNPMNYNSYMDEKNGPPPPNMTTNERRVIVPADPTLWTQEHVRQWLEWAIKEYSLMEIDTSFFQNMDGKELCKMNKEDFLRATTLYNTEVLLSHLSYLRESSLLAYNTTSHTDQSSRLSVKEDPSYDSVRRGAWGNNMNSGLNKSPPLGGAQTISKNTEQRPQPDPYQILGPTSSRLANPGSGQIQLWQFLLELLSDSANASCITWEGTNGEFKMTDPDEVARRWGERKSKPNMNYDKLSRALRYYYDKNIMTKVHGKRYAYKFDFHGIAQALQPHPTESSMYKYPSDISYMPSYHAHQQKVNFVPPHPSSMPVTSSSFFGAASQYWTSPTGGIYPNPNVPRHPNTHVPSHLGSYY
# Summary of the method: (§1)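 Binding signal is given per hexamer as its read frequency for a factor divided by its frequency in the tag-only sample. GST-fused human transcription factors were expressed in yeast, captured on glutathione beads, barcoded with DNA and pooled with that sample, then incubated with 200 nmole of a 16-mer random double-stranded DNA library in Tris/NaCl/DTT/glycerol buffer for 30 min at room temperature. The pools were then washed, crosslinked, proximity-ligated, amplified by PCR and sequenced on an Illumina NextSeq500.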
# [2] = biological target: T2, ELK1 (Homo sapiens, UniProt P19419 1-428); details: protein: recombinant; tags: N-terminal GST; dsDNA, one strand shown
# T2 sequence: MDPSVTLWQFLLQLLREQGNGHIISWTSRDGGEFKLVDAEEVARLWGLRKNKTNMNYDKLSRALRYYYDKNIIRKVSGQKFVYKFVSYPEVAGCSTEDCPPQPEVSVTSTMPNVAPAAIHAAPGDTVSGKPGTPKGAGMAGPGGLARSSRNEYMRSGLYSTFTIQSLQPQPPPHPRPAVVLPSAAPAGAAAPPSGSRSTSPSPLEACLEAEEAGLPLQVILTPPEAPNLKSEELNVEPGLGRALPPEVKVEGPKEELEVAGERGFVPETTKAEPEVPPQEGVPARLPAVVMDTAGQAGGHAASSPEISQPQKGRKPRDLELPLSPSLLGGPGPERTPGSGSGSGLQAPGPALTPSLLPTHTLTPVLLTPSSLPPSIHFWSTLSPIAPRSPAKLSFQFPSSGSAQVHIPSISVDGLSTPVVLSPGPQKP
# Summary of the method: as §1
# [3] = biological target: T3, GABPA (Homo sapiens, UniProt Q06546 1-454); details: protein: recombinant; tags: N-terminal GST; dsDNA, one strand shown
# T3 sequence: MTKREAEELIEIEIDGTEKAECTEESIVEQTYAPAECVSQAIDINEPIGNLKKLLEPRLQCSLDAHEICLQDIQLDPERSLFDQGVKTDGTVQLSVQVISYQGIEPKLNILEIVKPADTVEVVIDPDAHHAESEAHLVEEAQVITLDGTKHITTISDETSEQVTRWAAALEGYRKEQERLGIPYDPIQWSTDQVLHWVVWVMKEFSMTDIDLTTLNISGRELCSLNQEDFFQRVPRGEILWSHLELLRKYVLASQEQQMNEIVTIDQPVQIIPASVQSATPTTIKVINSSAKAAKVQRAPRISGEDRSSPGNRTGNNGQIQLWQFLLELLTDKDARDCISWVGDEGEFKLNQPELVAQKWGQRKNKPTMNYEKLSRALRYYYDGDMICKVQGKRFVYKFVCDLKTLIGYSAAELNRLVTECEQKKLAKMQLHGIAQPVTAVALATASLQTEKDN
# Summary of the method: as §1
# [4] = biological target: T4, ERG (Homo sapiens, UniProt P11308 1-479); details: protein: recombinant; tags: N-terminal GST; dsDNA, one strand shown
# T4 sequence: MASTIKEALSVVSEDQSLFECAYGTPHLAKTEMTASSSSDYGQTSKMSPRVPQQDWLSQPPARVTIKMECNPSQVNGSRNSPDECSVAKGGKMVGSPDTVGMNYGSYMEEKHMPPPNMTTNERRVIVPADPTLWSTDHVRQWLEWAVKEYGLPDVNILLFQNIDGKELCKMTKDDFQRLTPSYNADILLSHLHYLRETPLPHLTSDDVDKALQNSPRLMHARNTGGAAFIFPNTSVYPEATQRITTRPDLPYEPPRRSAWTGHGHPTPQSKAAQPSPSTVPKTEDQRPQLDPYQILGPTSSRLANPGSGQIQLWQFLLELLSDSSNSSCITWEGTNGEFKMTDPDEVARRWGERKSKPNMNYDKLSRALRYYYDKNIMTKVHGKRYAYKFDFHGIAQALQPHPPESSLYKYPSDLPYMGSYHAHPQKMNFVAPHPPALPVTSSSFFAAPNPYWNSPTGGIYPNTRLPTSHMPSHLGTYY
# Summary of the method: as §1
# [5] = biological target: ELF1 (Homo sapiens, UniProt P32519 1-619); details: protein: recombinant; tags: N-terminal GST; dsDNA, one strand shown
# Summary of the method: as §1
# [6] = biological target: T5, EHF (Homo sapiens, UniProt Q9NZC4 1-300); details: protein: recombinant; tags: N-terminal GST; dsDNA, one strand shown
# T5 sequence: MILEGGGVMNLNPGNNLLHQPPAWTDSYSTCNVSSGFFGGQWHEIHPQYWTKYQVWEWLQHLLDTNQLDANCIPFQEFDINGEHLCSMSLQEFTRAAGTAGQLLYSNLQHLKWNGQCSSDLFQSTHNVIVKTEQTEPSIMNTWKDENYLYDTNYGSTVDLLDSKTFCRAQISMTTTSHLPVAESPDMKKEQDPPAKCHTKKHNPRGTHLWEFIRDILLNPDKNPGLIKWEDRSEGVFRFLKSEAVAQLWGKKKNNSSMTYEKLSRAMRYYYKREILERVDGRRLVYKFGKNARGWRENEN
# Summary of the method: as §1
# [7] = biological target: SPI1 (Homo sapiens, UniProt P17947 1-270); details: protein: recombinant; tags: N-terminal GST; dsDNA, one strand shown
# Summary of the method: as §1
# [8] = biological target: SPIB (Homo sapiens, UniProt Q01892 1-262); details: protein: recombinant; tags: N-terminal GST; dsDNA, one strand shown
# Summary of the method: as §1
# [9] = biological target: T6, ELK3 (Homo sapiens, UniProt P41970 1-407); details: protein: recombinant; tags: N-terminal GST; dsDNA, one strand shown
# T6 sequence: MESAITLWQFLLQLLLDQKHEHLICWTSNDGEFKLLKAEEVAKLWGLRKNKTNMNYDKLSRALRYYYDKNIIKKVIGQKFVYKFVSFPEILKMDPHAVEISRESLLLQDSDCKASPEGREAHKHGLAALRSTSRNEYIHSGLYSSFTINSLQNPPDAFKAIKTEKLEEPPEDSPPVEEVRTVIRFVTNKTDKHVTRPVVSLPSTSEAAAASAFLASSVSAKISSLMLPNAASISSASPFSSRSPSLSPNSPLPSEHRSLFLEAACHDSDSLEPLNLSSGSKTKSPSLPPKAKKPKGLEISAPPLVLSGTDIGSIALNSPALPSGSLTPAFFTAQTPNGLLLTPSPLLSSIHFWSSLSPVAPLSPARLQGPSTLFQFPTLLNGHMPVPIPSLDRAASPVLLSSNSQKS
# Summary of the method: as §1
# [10] = biological target: T7, FEV (Homo sapiens, UniProt Q99581 1-238); details: protein: recombinant; tags: N-terminal GST; dsDNA, one strand shown
# T7 sequence: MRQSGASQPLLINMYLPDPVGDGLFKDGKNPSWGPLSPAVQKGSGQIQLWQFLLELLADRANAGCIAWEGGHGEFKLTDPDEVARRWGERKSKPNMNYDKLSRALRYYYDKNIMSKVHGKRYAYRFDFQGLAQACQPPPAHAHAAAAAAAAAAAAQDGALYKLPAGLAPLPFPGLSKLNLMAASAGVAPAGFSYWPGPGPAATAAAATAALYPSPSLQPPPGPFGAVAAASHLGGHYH
# Summary of the method: as §1
# [11] = biological target: ETV5 (Homo sapiens, UniProt P41161 1-510); details: protein: recombinant; tags: N-terminal GST; dsDNA, one strand shown
# Summary of the method: as §1
# [12] = biological target: HSF1 (Homo sapiens, UniProt Q00613 1-529); details: protein: recombinant; tags: N-terminal GST; chain copies: 3; dsDNA, one strand shown
# Summary of the method: as §1
# [13] = biological target: T8, SPIC (Homo sapiens, UniProt Q8N5J4 1-248); details: protein: recombinant; tags: N-terminal GST; dsDNA, one strand shown
# T8 sequence: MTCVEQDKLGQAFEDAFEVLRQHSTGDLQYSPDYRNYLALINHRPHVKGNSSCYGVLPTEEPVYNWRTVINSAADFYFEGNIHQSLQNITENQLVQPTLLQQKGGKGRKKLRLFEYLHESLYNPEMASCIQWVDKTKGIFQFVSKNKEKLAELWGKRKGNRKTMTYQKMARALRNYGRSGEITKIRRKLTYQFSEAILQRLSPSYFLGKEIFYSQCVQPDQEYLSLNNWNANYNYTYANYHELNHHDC
# Summary of the method: as §1
# [14] = biological target: ELF4 (Homo sapiens, UniProt Q99607 1-663); details: protein: recombinant; tags: N-terminal GST; dsDNA, one strand shown
# Summary of the method: as §1
# [15] = biological target: T9, ELK4 (Homo sapiens, UniProt P28324-2 1-405); details: protein: recombinant; tags: N-terminal GST; dsDNA, one strand shown
# T9 sequence: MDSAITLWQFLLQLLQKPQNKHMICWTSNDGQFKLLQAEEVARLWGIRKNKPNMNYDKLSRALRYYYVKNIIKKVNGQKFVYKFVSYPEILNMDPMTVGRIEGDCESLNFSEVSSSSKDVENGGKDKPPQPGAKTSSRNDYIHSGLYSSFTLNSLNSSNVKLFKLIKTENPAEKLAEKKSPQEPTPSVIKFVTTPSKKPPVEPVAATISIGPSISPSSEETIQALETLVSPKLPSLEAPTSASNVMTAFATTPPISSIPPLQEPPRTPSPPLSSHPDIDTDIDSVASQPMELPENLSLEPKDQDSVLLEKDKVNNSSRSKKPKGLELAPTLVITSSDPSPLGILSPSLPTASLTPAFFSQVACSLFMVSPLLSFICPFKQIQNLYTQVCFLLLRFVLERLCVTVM
# Summary of the method: as §1
# [16] = biological target: T10, ETV2 (Homo sapiens, UniProt O00321 1-342); details: protein: recombinant; tags: N-terminal GST; dsDNA, one strand shown
# T10 sequence: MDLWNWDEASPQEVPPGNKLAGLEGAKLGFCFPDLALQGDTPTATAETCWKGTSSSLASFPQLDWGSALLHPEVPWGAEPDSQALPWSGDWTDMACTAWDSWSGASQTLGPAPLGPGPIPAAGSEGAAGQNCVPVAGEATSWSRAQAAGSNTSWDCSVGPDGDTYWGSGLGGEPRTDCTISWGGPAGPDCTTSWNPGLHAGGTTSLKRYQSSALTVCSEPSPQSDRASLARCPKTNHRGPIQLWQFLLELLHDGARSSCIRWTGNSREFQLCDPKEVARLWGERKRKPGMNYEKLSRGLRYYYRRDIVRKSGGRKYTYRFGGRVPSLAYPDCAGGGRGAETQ
# Summary of the method: as §1
# [17] = biological target: T11, ELF3 (Homo sapiens, UniProt P78545 1-371); details: protein: recombinant; tags: N-terminal GST; dsDNA, one strand shown
# T11 sequence: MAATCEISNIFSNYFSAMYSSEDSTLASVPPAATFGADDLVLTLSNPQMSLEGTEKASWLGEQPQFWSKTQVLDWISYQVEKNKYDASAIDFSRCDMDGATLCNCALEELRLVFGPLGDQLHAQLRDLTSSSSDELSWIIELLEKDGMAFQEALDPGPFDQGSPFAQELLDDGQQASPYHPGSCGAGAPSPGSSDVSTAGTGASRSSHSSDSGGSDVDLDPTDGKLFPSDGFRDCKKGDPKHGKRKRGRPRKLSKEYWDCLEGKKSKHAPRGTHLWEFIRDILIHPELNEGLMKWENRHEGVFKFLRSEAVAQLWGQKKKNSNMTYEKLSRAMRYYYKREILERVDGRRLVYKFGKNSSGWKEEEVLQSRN
# Summary of the method: as §1
# [18] = biological target: CRX (Homo sapiens, UniProt O43186 1-299); details: protein: recombinant; tags: N-terminal GST; dsDNA, one strand shown
# Summary of the method: as §1
# [19] = biological target: ETV1 (Homo sapiens, UniProt P50549 1-477); details: protein: recombinant; tags: N-terminal GST; dsDNA, one strand shown
# Summary of the method: as §1
# Sequence of SPIB (Q01892 whole entry): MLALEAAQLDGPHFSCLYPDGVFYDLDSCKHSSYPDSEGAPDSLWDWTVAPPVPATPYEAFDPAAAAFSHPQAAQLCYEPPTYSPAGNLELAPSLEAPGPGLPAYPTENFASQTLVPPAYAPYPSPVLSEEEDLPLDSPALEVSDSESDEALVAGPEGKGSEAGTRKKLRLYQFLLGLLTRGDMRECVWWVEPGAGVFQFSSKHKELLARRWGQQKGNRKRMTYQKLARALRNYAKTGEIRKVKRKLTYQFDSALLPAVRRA
# Sequence of ELF4 (Q99607 whole entry): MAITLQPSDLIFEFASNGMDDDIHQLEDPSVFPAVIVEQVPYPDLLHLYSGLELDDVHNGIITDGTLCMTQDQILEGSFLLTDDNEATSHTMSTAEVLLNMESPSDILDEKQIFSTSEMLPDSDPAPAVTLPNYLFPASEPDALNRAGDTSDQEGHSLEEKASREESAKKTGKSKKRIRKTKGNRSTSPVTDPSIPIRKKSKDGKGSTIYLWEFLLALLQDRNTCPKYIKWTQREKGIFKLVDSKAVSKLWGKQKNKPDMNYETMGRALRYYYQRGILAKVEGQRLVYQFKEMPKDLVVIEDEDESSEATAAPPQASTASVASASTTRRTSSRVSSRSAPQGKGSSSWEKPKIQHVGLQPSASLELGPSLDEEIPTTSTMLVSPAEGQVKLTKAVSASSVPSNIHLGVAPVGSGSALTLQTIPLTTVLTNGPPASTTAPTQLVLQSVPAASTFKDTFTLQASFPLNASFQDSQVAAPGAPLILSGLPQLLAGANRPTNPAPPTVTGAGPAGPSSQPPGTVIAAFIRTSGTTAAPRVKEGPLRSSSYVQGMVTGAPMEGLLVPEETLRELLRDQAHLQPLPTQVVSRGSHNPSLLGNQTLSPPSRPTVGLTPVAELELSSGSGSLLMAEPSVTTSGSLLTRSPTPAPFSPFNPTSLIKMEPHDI
# Sequence of ELF1 (P32519 whole entry): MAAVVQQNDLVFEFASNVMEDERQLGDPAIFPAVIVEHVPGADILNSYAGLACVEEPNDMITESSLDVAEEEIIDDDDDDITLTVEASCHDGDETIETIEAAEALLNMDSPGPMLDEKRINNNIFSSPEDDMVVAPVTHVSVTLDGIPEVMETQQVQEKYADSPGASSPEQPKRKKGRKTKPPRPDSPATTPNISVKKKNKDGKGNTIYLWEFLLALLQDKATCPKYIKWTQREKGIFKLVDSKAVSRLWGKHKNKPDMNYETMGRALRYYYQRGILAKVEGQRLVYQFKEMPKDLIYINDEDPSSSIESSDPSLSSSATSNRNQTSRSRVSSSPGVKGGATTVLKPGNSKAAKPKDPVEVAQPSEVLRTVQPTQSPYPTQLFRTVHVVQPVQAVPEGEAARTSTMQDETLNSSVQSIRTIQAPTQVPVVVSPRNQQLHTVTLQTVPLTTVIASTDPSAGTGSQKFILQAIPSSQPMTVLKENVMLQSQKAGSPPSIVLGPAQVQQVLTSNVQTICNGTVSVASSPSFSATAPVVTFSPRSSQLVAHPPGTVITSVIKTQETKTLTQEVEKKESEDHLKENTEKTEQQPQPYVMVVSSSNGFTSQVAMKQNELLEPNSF
# Sequence of CRX (O43186 whole entry): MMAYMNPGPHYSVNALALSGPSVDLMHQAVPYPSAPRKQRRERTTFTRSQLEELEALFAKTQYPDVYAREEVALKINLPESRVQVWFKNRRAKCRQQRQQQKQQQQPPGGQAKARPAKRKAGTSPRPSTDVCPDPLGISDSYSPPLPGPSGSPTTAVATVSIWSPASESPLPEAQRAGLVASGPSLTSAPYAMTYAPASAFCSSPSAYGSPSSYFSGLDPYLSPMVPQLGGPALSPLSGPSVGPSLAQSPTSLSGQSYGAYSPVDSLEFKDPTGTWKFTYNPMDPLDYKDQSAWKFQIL
# Sequence of ETV5 (P41161 whole entry): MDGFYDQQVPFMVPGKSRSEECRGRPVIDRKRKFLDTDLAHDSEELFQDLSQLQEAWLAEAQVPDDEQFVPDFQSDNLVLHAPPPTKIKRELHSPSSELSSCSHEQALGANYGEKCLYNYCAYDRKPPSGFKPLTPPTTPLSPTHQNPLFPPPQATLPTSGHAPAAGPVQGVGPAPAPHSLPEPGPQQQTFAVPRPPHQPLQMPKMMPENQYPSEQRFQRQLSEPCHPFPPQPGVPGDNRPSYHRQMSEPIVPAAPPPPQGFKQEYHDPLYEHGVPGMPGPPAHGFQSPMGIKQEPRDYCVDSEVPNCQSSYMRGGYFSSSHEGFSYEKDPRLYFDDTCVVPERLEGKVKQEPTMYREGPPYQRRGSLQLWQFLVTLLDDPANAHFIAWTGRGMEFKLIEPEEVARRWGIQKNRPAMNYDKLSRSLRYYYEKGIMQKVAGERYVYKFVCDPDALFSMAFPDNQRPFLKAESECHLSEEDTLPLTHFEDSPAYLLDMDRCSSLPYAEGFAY
# Sequence of HSF1 (Q00613 whole entry): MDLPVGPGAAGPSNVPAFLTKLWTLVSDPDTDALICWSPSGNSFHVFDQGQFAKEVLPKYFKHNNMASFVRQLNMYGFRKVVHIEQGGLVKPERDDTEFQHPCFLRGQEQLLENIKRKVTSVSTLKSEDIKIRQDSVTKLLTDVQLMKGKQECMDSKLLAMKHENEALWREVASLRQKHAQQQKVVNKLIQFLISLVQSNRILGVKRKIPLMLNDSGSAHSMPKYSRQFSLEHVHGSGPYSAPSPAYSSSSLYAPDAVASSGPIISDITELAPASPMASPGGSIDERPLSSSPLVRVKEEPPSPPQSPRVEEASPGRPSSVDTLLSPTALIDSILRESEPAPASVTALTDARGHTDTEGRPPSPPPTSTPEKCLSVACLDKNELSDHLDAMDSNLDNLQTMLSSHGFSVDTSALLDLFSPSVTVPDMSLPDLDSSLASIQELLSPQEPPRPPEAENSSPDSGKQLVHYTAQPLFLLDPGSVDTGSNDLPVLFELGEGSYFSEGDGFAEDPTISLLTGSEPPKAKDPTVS
# Sequence of ETV1 (P50549 whole entry): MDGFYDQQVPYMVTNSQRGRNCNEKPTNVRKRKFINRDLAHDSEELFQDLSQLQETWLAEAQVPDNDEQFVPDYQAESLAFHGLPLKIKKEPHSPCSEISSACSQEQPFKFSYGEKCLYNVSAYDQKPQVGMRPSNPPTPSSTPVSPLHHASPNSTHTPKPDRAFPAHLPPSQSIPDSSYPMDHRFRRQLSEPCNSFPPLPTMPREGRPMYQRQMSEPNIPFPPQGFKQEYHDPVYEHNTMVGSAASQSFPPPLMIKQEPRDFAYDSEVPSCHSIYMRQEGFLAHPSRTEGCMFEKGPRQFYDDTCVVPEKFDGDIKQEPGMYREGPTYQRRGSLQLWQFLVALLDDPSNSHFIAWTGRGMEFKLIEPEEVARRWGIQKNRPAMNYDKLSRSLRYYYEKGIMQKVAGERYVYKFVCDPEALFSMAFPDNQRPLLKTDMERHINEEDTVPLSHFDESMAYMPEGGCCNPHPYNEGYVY
sequence,measurement,setting,value
TACGCG,binding signal,[1],"1.12 fold enrichment (6-mer frequency, TF over GST control)"
same,binding signal,[2],"1.14 fold enrichment (6-mer frequency, TF over GST control)"
same,binding signal,[3],"1.24 fold enrichment (6-mer frequency, TF over GST control)"
same,binding signal,[4],"1.14 fold enrichment (6-mer frequency, TF over GST control)"
same,binding signal,[5],"1.12 fold enrichment (6-mer frequency, TF over GST control)"
same,binding signal,[6],"1.06 fold enrichment (6-mer frequency, TF over GST control)"
same,binding signal,[7],"1.12 fold enrichment (6-mer frequency, TF over GST control)"
same,binding signal,[8],"1.13 fold enrichment (6-mer frequency, TF over GST control)"
same,binding signal,[9],"1.28 fold enrichment (6-mer frequency, TF over GST control)"
same,binding signal,[10],"1.11 fold enrichment (6-mer frequency, TF over GST control)"
same,binding signal,[11],"1.21 fold enrichment (6-mer frequency, TF over GST control)"
same,binding signal,[12],"1.17 fold enrichment (6-mer frequency, TF over GST control)"
same,binding signal,[13],"1.12 fold enrichment (6-mer frequency, TF over GST control)"
same,binding signal,[14],"1.12 fold enrichment (6-mer frequency, TF over GST control)"
same,binding signal,[15],"1.25 fold enrichment (6-mer frequency, TF over GST control)"
same,binding signal,[16],"1.21 fold enrichment (6-mer frequency, TF over GST control)"
same,binding signal,[17],"1.19 fold enrichment (6-mer frequency, TF over GST control)"
same,binding signal,[18],"1.24 fold enrichment (6-mer frequency, TF over GST control)"
same,binding signal,[19],"1.23 fold enrichment (6-mer frequency, TF over GST control)"
